The values below come from PubChem BioAssay AID743395 (Broad Institute, 2014).

The campaign covered roughly 1,200 compounds. About 480 (40%) were called active. The set was probably picked from earlier hits. Not all results are given here. Entries with a potency or affinity are not part of this list. Values without a mark were called inactive. The rule behind the calls is not given here.

A short description of this test: viability loss in human hepatoma cells – cell-based, CellTiter-Glo luminescence, cherry-pick, set 2, cytotoxicity control, dose response (AID 743395).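 Note: 0% = neutral control wells and -100% = positive control wells.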 Particulars: HepG2 viability, CellTiter-Glo ATP luminescence, 72 h; series mostly up to 26 µM; activity change, negative = cytotoxicity: at the top concentration. On the technique in general: In ATP-based viability assays light output follows the ATP content of the culture.
As to `CN(Cc1c(F)cccc1Cl)C(=O)c1ccc(NC(=O)CC2SC(N3CCCCC3)=NC2=O)cc1` (stereo unspecified), the “activity change, negative = cytotoxicity” value is -8.12%. Consider `Cc1noc(NS(=O)(=O)c2ccc(N/C=C\C(=O)c3ccccc3)cc2)c1C`, for which the “activity change, negative = cytotoxicity” value is -5.75%. With `COc1cc(OC)cc(C(=O)NC(=S)Nc2ccc3oc(=O)ccc3c2)c1` the figure was 7.96%; with `Cc1cc2nnc(SCC(=O)NCc3ccco3)n2c2ccccc12`, 10.6%; with `O=C(c1[nH]ncc1-c1ccc(Cl)cc1)C1CO1` (stereo unspecified), -2.79%. The same measure for `S=C(NCc1ccco1)NCC1CCCO1` (stereo unspecified): -18.5%; for `CCCCC1(C2CCCC2)NC(=O)NC1=O` (stereo unspecified): 5%.

With `CNS(=O)(=O)c1cccc(C(=O)OCC(=O)c2cc(C)n(CC3CCCO3)c2C)c1` (stereo unspecified), the “activity change, negative = cytotoxicity” value is 7.11%. Take `O=Cc1ccccc1OCc1ccc2c(c1)OCO2`: the “activity change, negative = cytotoxicity” value is 1.7%. With `CCOC1=C2[C@@H](CN(S(=O)(=O)c3ccc(C)cc3)[C@H]2c2ccc(Cl)cc2)[C@H]2C(=O)N(c3ccccc3)C(=O)[C@H]2C1`, the “activity change, negative = cytotoxicity” value is -5.52%.

`COc1cc(C(=O)c2cocc2C(=O)c2ccc3c(c2)OCO3)cc(OC)c1OC`: the “activity change, negative = cytotoxicity” value was -22.8%. Regarding `COc1ccc(N(C)S(=O)(=O)c2cccc(C(=O)NCC3CCCCC3)c2)cc1`, the “activity change, negative = cytotoxicity” value is -13.4%. Consider `COCCNC(=O)C1CCCN(C(=O)c2ccc3sccc3c2)CC1` (stereo unspecified), for which the “activity change, negative = cytotoxicity” value is -0.219%. `COc1ccc2c3c(n(C)c2c1)[C@H](CO)NCC31CCN(Cc2cc(-c3ccccc3)on2)CC1`: the “activity change, negative = cytotoxicity” value was -16.1%. `COc1ccc2c3c([nH]c2c1)[C@H](CO)N(C(=O)Nc1ccc(F)cc1)CC31CCN(S(=O)(=O)c2ccccc2)CC1`: the “activity change, negative = cytotoxicity” value was -4.51%. On to `COCC(=O)N1C[C@@H]2[C@H](c3ccccc31)[C@H](CO)N2Cc1ccc(OC)cc1`, for which the “activity change, negative = cytotoxicity” value was 11.1%.

In the case of `CCCNC(=O)N1CC2(CN(CC3CCCCC3)C2)c2c(n(C)c3cc(OC)ccc23)[C@H]1CO`, the “activity change, negative = cytotoxicity” value is -7.75%. In the case of `COc1ccc2c(c1)[nH]c1c(=O)n(/N=C/c3ccc(OC)c(CN4CCCC4)c3)cnc12`, the “activity change, negative = cytotoxicity” value was -6.55%. `Cc1sc(NC(=S)NC(=O)CCc2ccccc2)c(C(N)=O)c1C`: the “activity change, negative = cytotoxicity” value was -30.3%. With `COCCNC(=O)NC12CC3(C)CC(C)(CC(C)(C3)C1)C2`, the “activity change, negative = cytotoxicity” value was -11.8%. Regarding `COc1ccccc1C(=O)Nc1onc(C)c1C#N`, the “activity change, negative = cytotoxicity” value was -24.7%. For `COc1cccc(CNC(=O)CSc2nc3ccc(C)cc3[nH]2)c1`, the “activity change, negative = cytotoxicity” value was 3.46%.

As to `COc1cccc(N2CCN(C(=O)c3ccc(CS(=O)c4ccc(Cl)cc4)o3)CC2)c1` (stereo unspecified), the “activity change, negative = cytotoxicity” value is -27.7%. The same measure for `CC(C)(C)c1csc(NC(=O)Cc2cccs2)n1`: -22.9%; for `CN1CCN(C(=O)c2ccc(CN(c3ccccc3)S(=O)(=O)c3ccccc3)cc2)CC1`: 4.86%. For the compound `Cc1ccc(S(=O)(=O)N[C@H](C(=O)OCC(=O)NC(=O)C2CCCCC2)C(C)C)cc1`, the “activity change, negative = cytotoxicity” value is 2.53%. For `CC(C)c1ccc(NC(=O)CN2C(=O)NC3(CCCCCCC3)C2=O)cc1`, the “activity change, negative = cytotoxicity” value is -33%.

In the case of `CSc1ccccc1NC(=O)COC(=O)CCC(=O)c1ccc(F)cc1`, the “activity change, negative = cytotoxicity” value was -16.4%. Take `CC(=O)OCCn1c2nc(=O)[nH]c(=O)c-2nc2cc(C)c(C)cc21`: the “activity change, negative = cytotoxicity” value is -13.6%.

For `COc1cccc(NC(=O)N(C)C[C@H]2OCc3ccccc3-c3c(n(C)c4ccccc34)C(=O)N([C@H](C)CO)C[C@H]2C)c1`, the “activity change, negative = cytotoxicity” value is 0.205%. With `O=C(c1[nH]ncc1-c1cccc(Br)c1)C1CO1` (stereo unspecified), the “activity change, negative = cytotoxicity” value was 1.28%. With `CC(C)CCNC(=O)C(=O)Nc1ccc2c(c1)N(S(=O)(=O)c1cccs1)CCC2` the figure was -1.58%; with `CCOC(=O)C1=CN(Cc2cccc(I)c2)S(=O)(=O)N(C)C1C` (stereo unspecified), -1.74%; with `CC(C)c1nc2oc3c(NCCO)ncnc3c2c2c1COC(C)(C)C2`, -2.05%. Take `O=CNc1cc(-c2ccc(C(=O)NC3CC3)cc2)cn2c(-c3ccccc3)cnc12`: the “activity change, negative = cytotoxicity” value was -21.5%. In the case of `COc1ccc(-c2cnc3c(NC=O)cc(-c4ccccc4)cn23)cc1OC`, the “activity change, negative = cytotoxicity” value is -26.2%. Regarding `COc1cc(-c2cnc3c(NC=O)cc(-c4cccc(C(F)(F)F)c4)cn23)cc(OC)c1OC`, the “activity change, negative = cytotoxicity” value is -1.54%.

For the compound `O=C(COC(=O)Cc1ccsc1)Nc1cccc(F)c1`, the “activity change, negative = cytotoxicity” value is 12.6%. In the case of `COc1cccc2cc(C(=O)NCCN3CCOCC3)c(=O)oc12`, the “activity change, negative = cytotoxicity” value was -7.51%.

In the case of `COc1ccccc1OCCNC(=O)CCNC(=O)c1ccccc1OC`, the “activity change, negative = cytotoxicity” value is 20.5%. With `NS(=O)(=O)c1ccc(NC(=O)c2cccc3cc4ccccc4nc23)cc1`, the “activity change, negative = cytotoxicity” value was -17.1%.

Take `O=C1NC(Cc2ccc(O)cc2)c2nc3ccc(Br)cc3c(=O)n2-c2cc3ccccc3cc21` (stereo unspecified): the “activity change, negative = cytotoxicity” value is -15.4%.

Consider `COc1ccccc1S(=O)(=O)N1CC[C@@H]2[C@@H](CO)N(C)c3ccc(-c4ccc(F)cc4)cc3[C@@H]21`, for which the “activity change, negative = cytotoxicity” value was -3.19% [at 7.5 µM].

On to `COc1ccccc1Cc1c(-c2ccc(Cl)cc2)nc2ccc(Br)cn12`, for which the “activity change, negative = cytotoxicity” value is -14.7%. Take `O=C(O)CCCCCCCCc1cn(Cc2ccc(C(=O)c3ccccc3)cc2)nn1`: the “activity change, negative = cytotoxicity” value is -20.9%.

Consider `CC1CCN(S(=O)(=O)N2CCCC(C(=O)NCc3ccccc3Cl)C2)CC1` (stereo unspecified), for which the “activity change, negative = cytotoxicity” value is 5.63%. Turning to `C[C@@](Cc1ccc(O)c(O)c1)(NN)C(=O)O`, the “activity change, negative = cytotoxicity” value was -13%. On to `COc1ccc(NC(=O)c2cc(C3CC3)on2)c(OC)c1`, for which the “activity change, negative = cytotoxicity” value is -10.3%. As to `Cc1ccc(Nc2nc(CSc3nnc(-c4cccnc4)n3-c3ccccc3F)cs2)cc1`, the “activity change, negative = cytotoxicity” value was 0.425%. As for `Cc1cc(C(=O)CCC(=O)NC(C)c2ccc(S(N)(=O)=O)cc2)c(C)s1` (stereo unspecified), the “activity change, negative = cytotoxicity” value is -14.7%. Regarding `Cc1c(Cl)cccc1NC(=O)C1CC(=O)N(C2CCCC2)C1` (stereo unspecified), the “activity change, negative = cytotoxicity” value was -4.45%.
